# Reference: PubChem BioAssay AID2284172 (EPA ToxCast)
# The source made the active and inactive calls. The calls were made as follows: active = hit-call score of the fitted dose curve at least 0.9, where 1 is the maximum; inactive = score below 0.9.
# Target: rat Cav1.2 (L-type), conducted at France lab site, Cacna1a (gene 25398) (UniProt P54282)
# Assay: ERF_FR_IC_rCACNA1C_Dihydropyridine: Eurofins (ERF) Calcium Ion Channel Binding (Dihydropyridine Site) LeadHunter Assay for rat Cav1.2 (L-type), conducted at France lab site
# Method: ERF_FR_IC_rCACNA1C_Dihydropyridine is a biochemical, single-readout assay that uses extracted gene-proteins in a cell-free assay. Measurements were taken 1.5 hour after chemical dosing in a 96-well plate. See Cav1.2 (L-type) Rat Calcium Ion Channel Binding (Dihydropyridine Site) Assay, Cerep.ERF_FR_IC_rCACNA1C_Dihydropyridine is an assay component calculated from the ERF_FR_IC_rCACNA1C_Dihydropyridine assay. It is designed to measure radioligand binding using a type of binding reporter as detected by scintillation counting with radiometry technology.Data from the assay component ERF_FR_IC_rCACNA1C_Dihydropyridine was analyzed at the assay endpoint, ERF_FR_IC_rCACNA1C_Dihydropyridine, in the positive analysis fitting direction relative to DMSO as the negative control and baseline of activity. Using a type of binding reporter, loss-of-signal activity can be used to understand changes in binding as they relate to gene CACNA1C. To generalize the intended target to other relatable targets, this assay endpoint is annotated to the ion channel intended target family, where the subfamily is voltage gated (Calcium).
# Rat brain cells are incubated for 90 minutes at room temprature with [3H]nitrendipine (0.25 nM) ligand and Nitrendipine as control inhibitor. Test Sample Requirements: Minimum for 1) Screen: 60 ul of 10 mM stock -OR- 1 mg (pre-weighed) for 10 uM final testing. […]
# Chain of rat Cav1.2 (L-type), conducted at France lab site, Cacna1a (gene 25398) (P54282 whole entry, looked up): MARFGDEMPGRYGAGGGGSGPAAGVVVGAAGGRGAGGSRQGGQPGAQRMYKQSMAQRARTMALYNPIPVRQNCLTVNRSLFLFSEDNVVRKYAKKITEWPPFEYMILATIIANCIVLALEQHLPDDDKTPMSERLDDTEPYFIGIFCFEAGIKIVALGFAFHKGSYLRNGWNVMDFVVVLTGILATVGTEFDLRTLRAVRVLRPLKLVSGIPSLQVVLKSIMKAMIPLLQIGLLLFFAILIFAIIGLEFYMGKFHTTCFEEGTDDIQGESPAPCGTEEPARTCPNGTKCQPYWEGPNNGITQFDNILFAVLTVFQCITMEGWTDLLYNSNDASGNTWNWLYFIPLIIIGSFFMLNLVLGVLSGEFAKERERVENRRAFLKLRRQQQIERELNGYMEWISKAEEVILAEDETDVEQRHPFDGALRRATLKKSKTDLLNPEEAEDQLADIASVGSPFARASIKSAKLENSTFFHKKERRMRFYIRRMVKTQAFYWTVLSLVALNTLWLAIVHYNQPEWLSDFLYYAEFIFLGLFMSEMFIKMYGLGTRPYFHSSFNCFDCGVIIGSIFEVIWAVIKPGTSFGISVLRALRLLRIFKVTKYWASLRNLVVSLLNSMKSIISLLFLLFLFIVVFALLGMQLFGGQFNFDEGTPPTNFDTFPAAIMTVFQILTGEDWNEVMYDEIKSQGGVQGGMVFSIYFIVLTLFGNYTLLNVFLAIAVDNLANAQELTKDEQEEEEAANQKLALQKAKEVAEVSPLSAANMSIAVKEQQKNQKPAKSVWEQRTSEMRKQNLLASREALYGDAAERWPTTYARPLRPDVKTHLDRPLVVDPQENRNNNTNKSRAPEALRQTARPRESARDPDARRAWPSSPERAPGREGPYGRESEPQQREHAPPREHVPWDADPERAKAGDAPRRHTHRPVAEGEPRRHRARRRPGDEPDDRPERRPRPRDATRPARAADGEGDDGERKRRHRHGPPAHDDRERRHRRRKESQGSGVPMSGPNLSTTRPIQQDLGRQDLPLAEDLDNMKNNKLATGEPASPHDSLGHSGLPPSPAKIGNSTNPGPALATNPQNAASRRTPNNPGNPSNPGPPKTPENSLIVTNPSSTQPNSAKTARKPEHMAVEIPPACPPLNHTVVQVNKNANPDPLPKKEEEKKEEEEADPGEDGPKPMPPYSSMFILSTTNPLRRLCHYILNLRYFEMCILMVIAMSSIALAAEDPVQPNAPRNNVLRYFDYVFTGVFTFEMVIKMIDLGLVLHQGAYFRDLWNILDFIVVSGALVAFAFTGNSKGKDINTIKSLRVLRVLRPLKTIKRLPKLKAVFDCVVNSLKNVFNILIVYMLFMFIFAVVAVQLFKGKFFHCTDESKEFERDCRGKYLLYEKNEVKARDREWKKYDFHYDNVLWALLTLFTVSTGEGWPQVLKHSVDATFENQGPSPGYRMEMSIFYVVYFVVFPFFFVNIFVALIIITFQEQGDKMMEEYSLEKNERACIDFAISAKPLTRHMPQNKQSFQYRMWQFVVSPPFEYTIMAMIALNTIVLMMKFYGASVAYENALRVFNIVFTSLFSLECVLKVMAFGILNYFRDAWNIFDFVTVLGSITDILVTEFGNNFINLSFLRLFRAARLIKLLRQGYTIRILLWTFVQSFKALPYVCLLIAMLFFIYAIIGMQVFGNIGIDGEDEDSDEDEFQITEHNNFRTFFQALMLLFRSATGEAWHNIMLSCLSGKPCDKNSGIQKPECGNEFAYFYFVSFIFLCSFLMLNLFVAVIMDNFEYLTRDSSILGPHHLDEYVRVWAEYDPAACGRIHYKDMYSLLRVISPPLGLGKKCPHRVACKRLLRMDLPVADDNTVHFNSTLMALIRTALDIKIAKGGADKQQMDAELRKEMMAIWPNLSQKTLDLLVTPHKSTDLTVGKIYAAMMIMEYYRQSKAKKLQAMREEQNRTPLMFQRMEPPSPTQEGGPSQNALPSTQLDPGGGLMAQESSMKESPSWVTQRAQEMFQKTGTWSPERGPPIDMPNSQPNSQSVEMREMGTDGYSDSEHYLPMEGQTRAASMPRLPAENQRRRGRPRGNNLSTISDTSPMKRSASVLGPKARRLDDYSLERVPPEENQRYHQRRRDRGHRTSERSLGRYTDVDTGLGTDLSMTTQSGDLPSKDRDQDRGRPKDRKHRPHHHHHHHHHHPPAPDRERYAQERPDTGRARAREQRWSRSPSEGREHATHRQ
smiles,measurement,value
CCCCC[C@H](O)CC(=O)CCc1ccc(O)c(OC)c1,outcome,inactive
